Screening data from PubChem BioAssay.
Only some compounds are listed: those with a hit (about 2.7% of all), similar ones and a draw of the others.
CHT allo act: allosterically activates the human high affinity choline transporter | B-score at 10 µM | Q9GZV3 | CHT-expressing cells, membrane potential dye, choline EC20; active compounds read high; LV-AA mutant CHT in HEK293 cells | 310,000 tested, 0.49% active | AID 488977;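 active = initial fluorescence not abnormally high and integrated response B-score, plate-corrected, over 3 SD above library mean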
IDE act: activators of human insulin-degrading enzyme in cells; AID 493087; P14735; activation, % at 5.96 µM; HEK cells, FAbeta-B cleavage, fluorescence polarization; 0% vehicle, 100% cell-free pure enzyme wells; 340,000 tested, 0.073% active;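 active = activation above the mean of all tested compounds plus 3 SD, set per screening campaign, cut at about 17% in these data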
CHT inh: inhibits the human high affinity choline transporter. Q9GZV3. CHT-expressing cells, membrane potential dye, choline response; active compounds read low. B-score at 10 µM. 310,000 tested, 0.86% active;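 active = B-score over 3 SD under the library average, and starting fluorescence ratio not unusually high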;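 note: choline stimulus applied at its EC90 after an EC20 pre-addition; B-score computed on integrated fluorescence ratio after choline addition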
TMEM16A act: activates or potentiates the mouse TMEM16A chloride channel | B-score at 10 µM | 340,000 tested, 0.3% active | AID 623877 | HEK293 TMEM16A/YFP-H148Q/I152L, iodide quench fluorescence; active compounds read low;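 active = fluorescence-ratio B-score plate-corrected deviation score at least 3 library SD below zero, with starting fluorescence score within 5 deviations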;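 note: channel opened by trigger with iodide after compound preincubation; score built on the fluorescence ratio of max minus min over baseline; more negative score means more quench and so TMEM16A activation or potentiation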
IDE inh: cellular human IDE inhibition | HEK cells, FAbetaB cleavage, fluorescence polarization | inhibition, % at 5.59 µM | 320,000 tested, 0.41% active | AID 434962;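 active = percent inhibition above the average of all tested compounds plus 3 SD, set per screening campaign, cut at about 16% in these data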;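 note: IDE supplied by intact live HEK cells; FP after avidin binding of uncleaved biotin substrate so inhibition keeps polarization high; 0% = DMSO wells and 100% = 60 µM reference IDE inhibitor Ii1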
ANO1 block: blocks the mouse calcium-activated chloride channel TMEM16A; 310,000 tested, 1.2% active; HEK293 TMEM16A/YFP iodide influx fluorescence, ionomycin; AID 588511; Q8BHY3; normalized B-score (activity score, 25-100; higher = stronger inhibition) at 10 µM;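 active = ratio plate-corrected score three or more library SD toward inhibition, starting fluorescence score within five deviations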;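 note: score derived from kinetic fluorescence span divided by baseline fluorescence per well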
Starred values were filed as active, the others as inactive; i = inactive; / = no result shown.

SMILES	CHT allo act	IDE act	CHT inh	TMEM16A act	IDE inh	ANO1 block
CCN(CC(=O)NCc1cccs1)C(=O)c1cc(Br)ccc1O	/	5	/	i	-1	/
CC(C)c1ccc(NC(=O)NCc2cccnc2)cc1	i	0	i	i	-1	i
Cc1cccc(NC(=O)CSc2nnc(CSc3nc(C)cc(C)n3)o2)c1	i	-1	i	i	-2	i
CCN1C(c2ccccc2)C(C)C(=O)C(C)C1c1ccccc1 (configuration not stated)	8.6*	2	i	i	-1	i
CC1CCC2C(C1)OS(=O)(=O)NC2(C)C (configuration not stated)	i	/	i	/	-2	i
O=C(/C=C/c1cccc(F)c1)NCCCn1ccnc1	i	5	i	i	0	i
Cc1ccc(NC(=O)CSC(C)c2nc3ccccc3c(=O)[nH]2)cc1 (configuration not stated)	i	0	i	i	0	i
Cc1ccc(S(=O)(=O)c2ccc(Cl)cc2)cc1S(=O)(=O)N1CCOCC1	i	3	i	i	-3	25*
c1ccc(-c2c(-c3ccccc3)n(Cc3ccco3)c3ncnc(NCCCn4ccnc4)c23)cc1	i	-2	i	i	4	100*
COc1ccc(C2(C(=O)Nc3ccc(S(N)(=O)=O)cc3)CCCC2)cc1	i	6	i	-5.1*	5	i
Cc1cnc(C(=O)OCc2nc3ccccc3o2)cn1	/	-1	/	i	-3	/
Cc1ccc(O)c(Nc2c3ccccc3nc3ccccc23)c1	i	0	i	i	1	25*
CC(C)c1ccc(OCc2ccc(C(=O)N3CCN(c4ccccn4)CC3)cc2)cc1	i	1	i	i	4	100*
CC(NCc1ccc(S(N)(=O)=O)cc1)C(=O)Nc1ccc([N+](=O)[O-])cc1Cl (configuration not stated)	i	4	i	-24*	-1	i
CN(Cc1cccs1)C(=O)CCc1c[nH]c2ccccc12	i	0	i	i	-1	i
O=C(COC(=O)c1ccc(O)cc1)Nc1cccc(S(=O)(=O)NC2=NCCC2)c1	/	10	/	-31*	-5	/
CNC(=O)c1cc(S(=O)(=O)N2CC(C)OC(C)C2)ccc1N1CCOCC1 (configuration not stated)	/	3	/	i	/	/
CCN(CC)S(=O)(=O)c1ccc(/C=C/C(=O)Nc2ccc(Br)cc2F)cc1	i	-4	i	i	3	100*
FC(F)(F)c1ccc(N/N=C/c2cccnc2)nc1	i	5	i	i	-12	i
CC(Oc1ccc(C(=O)c2ccc(F)cc2)cc1)C(=O)N1CCOCC1 (configuration not stated)	i	-2	i	i	2	i
CCc1sc(C(=O)NNC(=O)c2cncc(Br)c2)cc1C	/	0	/	i	7	/
Brc1ccc(-c2cnc3n2CCCC3)cc1	i	5	i	i	-5	i
N#CC1=C(N)SC(N)=C(C#N)C1c1ccnc2ccccc12	i	-8	i	-28*	6	i
COc1ccc(/C=N/Nc2ncnc3c2[nH]c2ccc(C)cc23)c(OC)c1OC	i	/	i	i	39*	i
COc1cc([N+](=O)[O-])ccc1NC(=S)NNC(=O)c1ccc2c(c1)OCO2	i	-6	-5.7*	i	2	100*
SMILES	CHT allo act	IDE act	CHT inh	TMEM16A act	IDE inh	ANO1 block
CCOC(=O)c1c(NC(=O)/C=C/C(=O)O)sc(C)c1-c1ccc(C(C)(C)C)cc1	i	-2	i	i	-2	25*
CCn1c(SCC(=O)Nc2ccc(C(C)=O)cc2)nc2nc3c(cc2c1=O)COC(C)(C)C3	i	5	i	i	1	i
CCC1CCCCN1S(=O)(=O)c1ccc(C(=O)Nc2nnc(-c3cccs3)o2)cc1 (configuration not stated)	i	5	i	i	0	25*
O=[N+]([O-])c1ccc(S(=O)(=O)NCCS(=O)(=O)N2CCN(c3ccccc3)CC2)cc1	i	3	i	-29*	0	i
Cn1ccnc1SCC(=O)NC1CCCC1	i	1	i	i	-3	i
CC(C(=O)Nc1ccccc1)c1ccc(-c2ccccc2)c(F)c1 (configuration not stated)	i	4	i	i	4	100*
N#CC1=C(N)Oc2cc(O)ccc2C1c1cccs1 (configuration not stated)	i	-8	i	i	8	i
O=C(NC(c1cccnc1)C(F)(F)F)c1cc(COc2ccc3c(c2)CCCC3)on1 (configuration not stated)	i	-2	i	i	3	25*
O=C(Nc1ccccc1)Nc1ccc(F)c([N+](=O)[O-])c1	i	-2	i	i	3	25*
CCc1nnc(NC(=O)COc2ccc3c(c2)OCO3)s1	i	4	i	i	0	i
CCn1c(=N)n(CC(=O)c2ccc(Cl)c(Cl)c2)c2ccccc21	i	0	i	i	0	i
Cc1noc(C)c1S(=O)(=O)N(C)C[C@H]1Oc2ccc(NC(=O)Cc3ccccc3)cc2C(=O)N([C@H](C)CO)C[C@@H]1C	/	-2	/	i	5	/
CCN(CC)c1ccc(C(=C2C=CC(=[N+](CC)CC)C=C2)c2ccc(N(CC)CC)cc2)cc1	/	7	/	-6.6*	/	/
CCCn1c2ccccc2c2cnn(CC(=O)NC3CCCC(C)C3C)c(=O)c21 (configuration not stated)	i	6	i	i	3	i
O=S(=O)(c1ccccc1OC(F)(F)F)N1CCN(c2ccnc3cc(Cl)ccc23)CC1	i	-20	i	i	15	i
O=C(COC(=O)CC1SC(N2CCCC2)=NC1=O)Nc1c(F)c(F)c(F)c(F)c1F (configuration not stated)	/	8	/	i	0	/
c1ccc(N2CCN(c3nc(NCc4ccco4)c4ccccc4n3)CC2)cc1	i	-4	i	i	-1	i
O=C(NNC(=O)c1ccccc1O)c1ccc(Cl)c(S(=O)(=O)N2CCc3ccccc32)c1	i	-2	i	i	-6	100*
COC(=O)C1CCCCN1C(=O)c1cc(COc2cccc3cccnc23)on1 (configuration not stated)	i	4	i	i	-3	i
COc1cc(/C=C2/SC(=S)N(Cc3ccccc3)C2=O)ccc1OCC(=O)O	i	-2	i	i	13	i
COc1ccc(N(C(=O)c2snc(C(N)=O)c2N)C(C(=O)NCC2CCCO2)c2ccc3ncccc3c2)cc1OC (configuration not stated)	i	-5	i	i	-1	i
